High-throughput results as filed in PubChem.
Autofluor counter – compound fluorescence in toxin protease inhibitor counterscreen; 360,000 tested, 3.1% active; fluorescence intensity (test concentration not listed); compound autofluorescence counterscreen, microsphere flow cytometry; active compounds read high; in the data active means fluorescence intensity above about 16000; inconclusive means no clear call, values can overlap the other calls
BoNT A protease – BoNT A light chain protease inhibition; AID 588499; 360,000 tested, 0.17% active; multiplex microsphere protease substrate cleavage, flow cytometry; inhibition, % at 10 µM; further: plate controls were buffer without enzyme for full effect and enzyme alone for no effect
Anthrax LF prot – blocks Bacillus anthracis lethal factor protease | multiplex microsphere protease cleavage assay, LF | 360,000 tested, 0.12% active | inhibition, % at 10 µM; further: plate controls were buffer without enzyme for full effect and enzyme alone for no effect
BH1578 lux ind – inducers of Vibrio cholerae quorum light production without autoinducers; activation, % at 18.7 µM; 350,000 tested, 0.16% active; AID 588436; V. cholerae BH1578 lux reporter, luminescence, 6 h; in the data active means activation mostly above about 9.7%, no sharp cut-off; inconclusive means no clear call, values can overlap the other calls; inactive means mostly below about 3.7%
BoNT-F LC inh – inhibitors of Botulinum neurotoxin F light chain protease; 360,000 tested, 0.22% active; Multiplex microsphere protease cleavage assay, flow cytometry; inhibition, % at 10 µM; in the data active means inhibition above about 35%, passing the limit was not always enough; inconclusive means no clear call, values can overlap the other calls; further: plate controls were buffer without enzyme for full effect and enzyme alone for no effect
* = called active by the depositor; i = inactive; u = inconclusive; x = no result shown. In the library only some 3.5% were active in any assay of this set; here they are far more common. Unless noted, no stated cut-off is given here; in the data, active means inhibition above about 30%; inconclusive means no clear call, values can overlap the other calls; inactive means below that.

SMILES	Autofluor counter	BoNT A protease	Anthrax LF prot	BH1578 lux ind	BoNT-F LC inh
O=c1[nH]cnc2c1sc1nc(-c3ccccc3)c3c(c12)CCCC3	2248	0	0	0	2
COc1ccc(C2=NOC(C(=O)Nc3ccc(C(C)=O)cc3)C2)cc1OC (stereo not drawn)	10620	1	-4	-2	4
COCCNC(=O)NC1(C(F)(F)F)Oc2ccc(Cl)cc2O1 (stereo not drawn)	10005	0	9	-4	0
CC(=O)c1cccc(S(=O)(=O)N(CCCO)Cc2cc3ccc(C)cc3[nH]c2=O)c1	24495*	-6	0	0	-7
COc1cc(C)c(S(=O)(=O)NOCc2ccccc2)c(C)c1C	x	x	x	0	x
COc1ccccc1C(=O)NC(C)C(c1cccs1)N1CCN(C)CC1 (stereo not drawn)	23363*	0	-1	i	1
COCCNc1c(-c2cc3ccc(C)c(C)c3[nH]c2=O)nc2ccccn12	3274	1	-12	-1	0
COc1ccc(C2NC(=O)C(C)S2)cc1 (stereo not drawn)	24997*	-5	-4	i	-9
Cc1nn(CC(=O)Nc2nnc(C(C)C)s2)c(=O)c2ccccc12	2447	1	-1	-1	0
CCN(CC(=O)Nc1ccccc1OC)C(=O)CSCC(=O)Nc1cccc(C)c1	5061	1	12	0	-14
CCC(C)n1c(S(=O)(=O)O)nc2ccccc21 (stereo not drawn)	22449*	-1	1	0	1
C[C@@H]1COC(=O)[C@@H](Cc2ccc(F)cc2)C/C=C\C[C@@H](CC(=O)N(CCO)Cc2ccccc2)C(=O)N1	3993	0	-3	-1	-6
CC(C)CCNC(=O)C(=O)NCCC1=CCCCC1	2157	0	-1	0	3
Cc1ccc(S(=O)(=O)NCC2CCC(C(=O)N3CCN(C)CC3)CC2)cc1 (stereo not drawn)	5923	0	-2	0	0
COc1ccc(S(=O)(=O)N2CCCC2CNC(=O)C(=O)NCc2cccs2)cc1 (stereo not drawn)	5317	-2	4	-3	-4
CCOc1ccc2oc(C(=O)N3CCN(c4ccccn4)CC3)c(C)c2c1	5614	1	-2	-2	13
CCN1CCN(c2nc(-c3ccccn3)nc3ccccc23)CC1	24768*	-6	-2	2	-12
Cc1ccc(C2C(C#N)=C(N)N(N(C)C)C3=C2C(=O)CCC3)cc1 (stereo not drawn)	2186	0	-1	0	0
O=C(O)c1ccc(-c2ccc(/C=c3/sc4nc5ccccc5n4c3=O)o2)cc1Cl	7041	32*	133*	i	u
O=C(c1ccccc1)c1ccc(OCC(O)CN2CCN(S(=O)(=O)N3CCCCC3)CC2)cc1 (stereo not drawn)	23589*	0	0	0	2
CC(C)NC(=O)/C(=C\c1cccc([N+](=O)[O-])c1)NC(=O)c1ccccc1	22798*	2	-2	1	-1
Cc1ccsc1-c1nc(CN2CCCC2c2ccc(F)cc2)c(C)o1 (stereo not drawn)	6291	0	-2	i	2
CCCNC(=O)Cn1c(=O)/c(=C/c2ccc(-c3ccc([N+](=O)[O-])cc3)o2)s/c1=C\C(=O)C(C)(C)C	6201	32*	33*	x	22
Cc1ccc(OCCCCn2ccnc2)c(Cl)c1	19999*	7	-15	i	8
Cc1nc2c(C(=O)N3CCCC3)cnn2c(C)c1Cc1c(F)cccc1Cl	23177*	-1	-5	i	-4
SMILES	Autofluor counter	BoNT A protease	Anthrax LF prot	BH1578 lux ind	BoNT-F LC inh
CC(NC(=O)c1ccc(F)cc1)C(c1cccs1)N1CCN(C)CC1 (stereo not drawn)	21892*	1	1	1	0
COc1ccccc1-c1cc(C(=O)NCc2ccccc2)no1	21016*	-1	-2	0	-2
CCC(C(=O)NC1CCCC1)N(C(=O)Cn1nnc(-c2ccc(OC)c(OC)c2)n1)C1CCCCC1 (stereo not drawn)	16428*	0	1	0	1
C=CCn1c(SCC(=O)NCC2CCCO2)nc2scc(-c3ccco3)c2c1=O (stereo not drawn)	22083*	u	0	-1	4
CCN(CC)c1ccc2cc(-c3nc4ccccc4[nH]3)c(=O)oc2c1	14129	33*	28	i	59*
O=C(C1CC(c2ccc(F)cc2)=NO1)N1CCCCC1 (stereo not drawn)	22237*	0	-1	0	1
O=C(NCc1ccccc1)C1CCCN(C(=O)Nc2ccccc2)C1 (stereo not drawn)	20689*	u	-6	0	-5
Cc1ccc(-n2c(CSc3nc(C)cc(C)n3)nnc2SCC(=O)NCc2ccco2)cc1	22159*	u	-1	3	2
CCN(CC)S(=O)(=O)c1ccc(Cl)c(C(=O)OC)c1	17005*	u	1	0	-4
COc1ccc(Cn2c(=S)[nH]c3cc(OC)c(OC)cc3c2=O)cc1	3250	0	-2	-3	3
CCN(CC)S(=O)(=O)c1cccc(C(=O)NCC2CCCO2)c1 (stereo not drawn)	5861	0	2	2	-6
O=C1C[C@H](NC(=O)OCc2ccccc2)CO1	u	3	-2	2	1
CCOc1ccc(-c2nnc(SCC(=O)Nc3ccc4c(c3)c3ccccc3n4CC)n2N)cc1	16867*	-1	0	3	-2
COc1ccc(C2=Nn3c(C)nnc3SC2)cc1	5953	0	0	i	-4
CCCN(Cc1cc2ccc(C)cc2[nH]c1=O)S(=O)(=O)c1ccccc1	2886	0	3	0	1
COC(=O)c1nc(NC(=S)NC(=O)c2cccs2)sc1C	5947	0	-3	0	-3
COc1ccc(C)cc1-n1nnnc1SC/C(O)=C(\C#N)c1nc2ccccc2[nH]1	21719*	0	1	-3	-1
COc1ccccc1C(=O)NCC1(c2ccccc2)CCCC1	4421	1	2	0	-7
COc1ccc(-c2cn(-c3ccc(C)cc3C)c(=O)[nH]2)cc1OC	5840	0	-11	i	-4
COc1cc(C2NC(=O)NC(C)=C2C(=O)NCc2ccccc2)c(Cl)cc1O (stereo not drawn)	9571	0	0	-2	-7
CSCCC(NC(=O)c1ccco1)c1nc2ccccc2[nH]1 (stereo not drawn)	x	x	x	-3	x
CCOC(=O)N1CCN(C(=O)c2ccccc2NC(=O)c2ccc(OC)cc2)CC1	23728*	-2	-4	0	-4
CCn1nnc(NC(=O)c2cc3ccccc3o2)n1	21445*	2	4	2	2
CCCCCCNC(=O)Cc1nc2nc(C)cc(C)n2n1	20841*	3	-6	i	4
CC(C)n1ncc2c(C(=O)N3CCN(Cc4ccc(Br)s4)CC3)cc(C3CC3)nc21	4015	0	-6	-1	2
O=C(O)[C@H]1CCCC[C@H]1C(=O)NCCNC(=O)[C@@H]1CCCC[C@@H]1C(=O)O	23932*	u	-2	i	-5
Cc1ccc(C2(C(F)(F)F)NC(=O)N3CCN=C3S2)cc1 (stereo not drawn)	21208*	u	-3	-4	3
Cc1[nH]c2ccccc2c1Cc1nnc(SCC(=O)NCc2ccco2)o1	5439	-1	-8	0	-8
